Results on 37 compounds are retold here after article PMC5540273 (PLoS ONE, 2017).
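Also: KINOMEscan kinase panel screen.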

The experiment concerns NEK4. To be noted: concentration: 1 μM, replicates: in singlicate; n = 1.
With `CN1CCN(Cc2ccc(NC(=O)Nc3ccc(N(C)c4ccnc(Nc5ccc(CS(C)(=O)=O)cc5)n4)cc3)cc2)CC1.Cl` [GW827654], the “%Inh” value is given as 24%.
On to `COc1cccc(-c2nc(-c3ccccc3)[nH]c2-c2ccncc2)c1` [SB-610250], for which the “%Inh” value is 16%.
Take `CN(C)CCNS(=O)(=O)c1ccc(-c2ccnc3[nH]ccc23)cc1` [GSK977620]: the “%Inh” value was determined as 4%.
Consider `N#CC1(c2cccc(C(=O)Nc3cccc(Oc4ccc5nc(NC(=O)C6CC6)sc5n4)c3)c2)CC1`, for which the “%Inh” value is listed as 0%.
Take `CCNC(=O)/C=C/c1n[nH]c2cc(Sc3ccccc3C(=O)NC)ccc12`: the “%Inh” value is reported as 0%.
Consider `CCn1cnc2c(NCc3ccccc3)ncnc21` [SKF-96418], for which the “%Inh” value came to 0%.
Take `CN(c1ccc2c(c1)nc(NCc1ccccc1)n2C)c1ccnc(Nc2ccc(CS(C)(=O)=O)cc2)n1.Cl` [GW811603]: the “%Inh” value turned out to be 0%.
With `Cl.O=C(Nc1ccc(Oc2ccc3[nH]c(NC(=O)c4ccco4)nc3c2)cc1)Nc1cc(C(F)(F)F)ccc1F` [GW683134], the “%Inh” value is on record as 0%.
For `Nc1ncc(-c2cn[nH]c2)c2scc(-c3ccc4c(c3)CCN4C(=O)Cc3ccccc3)c12` [GSK2593067], the “%Inh” value is reported as 11%.
Turning to `Cc1ccc(NC(=O)c2ccc(Cl)c(Cl)c2)cc1-c1ccc(C(=O)Nc2ccncc2)cc1` [GSK1398460], the “%Inh” value came to 0%.
The figure for `COC(=O)Nc1nc2ccc(Oc3ccc(NC(=O)Nc4cc(C(F)(F)F)ccc4F)cc3)cc2[nH]1.Cl` [GW654607] is 0%; for `COc1ccc(C)c(Nc2ccnc(Nc3ccc(-c4cnc[nH]4)cc3)n2)c1.Cl` [GW784041] it is 0%.
Consider `CCNc1nccc(-c2c(-c3ccc(F)cc3)ncn2C2CCN(C)CC2)n1`, for which the “%Inh” value is reported as 0%.
Take `CS(=O)(=O)c1cccc(CNc2nc(Nc3ccc4c(c3)CCC(=O)N4)ncc2C(F)(F)F)c1`: the “%Inh” value worked out at 0%.
The figure for `Cc1ccc(NC(=O)c2ccnc(N3CCCCC3)c2)cc1-c1ccc(C(=O)NCC2CC2)cc1` [GW775610] is 0%; for `CN(C)c1ncnc2nc[nH]c12` [SKF-31736] it is 0%; for `Cc1ccc(Nc2ccnc(Nc3ccc(C)c(F)c3)n2)cc1O.Cl` [GW582868] it is 7%.
In the case of `Cc1ccc(O)cc1Nc1ccnc2ccc(C(C)(C)C)cc12` [GW856805], the “%Inh” value stood at 1%.
In the case of `Cn1cc(-c2ccc3c(c2)CCN3C(=O)Cc2cc(F)cc(C(F)(F)F)c2)c2c(N)ncnc21` [GSK2635225], the “%Inh” value turned out to be 13%.
As for `CN(c1ccc(F)c(NC(=O)c2cccc(OC(C)(C)C#N)c2Cl)c1)c1ccc2nc(NC(=O)C3CC3)sc2n1`, the “%Inh” value turned out to be 1%.
In the case of `CC(C)NCC(Cc1ccccc1)NC(=O)c1cc(Br)c(-c2ccnc3[nH]ccc23)s1.Cl.Cl` (stereo not shown) [GSK1383281], the “%Inh” value is 0%.
With `CCOc1nccc(-c2c(-c3ccc(F)cc3)ncn2C2CCNCC2)n1` [SB-249175], the “%Inh” value is listed as 0%.
Consider `CN(C)CCOc1ccc(-c2cc(-c3ccc(Cl)c(O)c3)c(-c3ccncc3)[nH]2)cc1.Cl.Cl` [SB-684387], for which the “%Inh” value was 0%.
Take `O=C(O)C(F)(F)F.O=c1[nH]ccc2nc(N[C@@H]3CCNC3)nc(Nc3cc(Cl)cc(Cl)c3)c12` [GSK2188764]: the “%Inh” value was 17%.
On to `CNc1nccc(-c2ccc3c(N)n[nH]c3c2)n1` [GSK2206003], for which the “%Inh” value stood at 0%.
Take `CC(C)c1nc(-c2ccc(F)c(NS(=O)(=O)c3c(F)cccc3F)c2)c(-c2ccnc(Nc3ccc(N4CCOCC4)nc3)n2)s1` [GSK1804250]: the “%Inh” value was 10%.
As to `Cc1ccc(-c2ccc3occ(-c4ccc(S(C)=O)cc4)c3c2)nn1` (stereo not shown), the “%Inh” value is 0%.
As to `Nc1ncnc2scc(-c3ccc(NC(=O)Cc4cc(F)ccc4F)cc3)c12.O=C(O)C(F)(F)F` [SB-731254-M], the “%Inh” value turned out to be 16%.
On to `COc1cc(Nc2nccc(N3CCC(NC(=O)Nc4ccc5c(c4)OCO5)C3)n2)cc(OC)c1OC` (stereo not shown) [GSK1379766], for which the “%Inh” value came to 26%.
Turning to `O=C(Nc1n[nH]c2cc(-c3cccs3)ccc12)C1CC1` [SB-731284], the “%Inh” value is on record as 39%.
For `Fc1cc(Cl)ccc1Nc1ccnc2cc(-c3ccc(CN4CCSCC4)o3)ccc12` [GW560106], the “%Inh” value came to 0%.
`COc1cccc(CC(=O)N2CCc3cc(-c4cn(C)c5ncnc(N)c45)ccc32)c1` [GSK2608899]: the “%Inh” value is on record as 44%.
Take `COc1ccc(C2=C(Nc3cccc(O)c3)C(=O)NC2=O)cc1` [SB-390766]: the “%Inh” value is reported as 5%.
For the compound `Cc1ccc(O)cc1Nc1ccnc2cc(-c3ccc(CN4CCCCC4)o3)ccc12` [GW557777], the “%Inh” value was found to be 0%.
The figure for `Cc1ccc(C)c(NC(=O)Nc2ccc(C)c(-c3ccc(C(=O)Nc4ccncc4)cc3)c2)c1` [GSK1398473] is 0%; for `Cc1cc(-c2ccnc(Nc3cccc(C#N)c3)n2)cc(C)c1O` [GSK1440913] it is 1%.
The figure for `Nc1ncc(-c2ccc3nccc(-c4ccncc4)c3c2)cc1S(=O)(=O)N1CCCCC1` [GSK1693850] is 0%.
